Results reported in PubChem BioAssay.
“And” between values parts separate entries of the source, which are not always exact repeats. Identical values can stand only once. The source made the active and inactive calls.

Key:
[1] = compounds binding Alexa647 anti-His antibody – biochemical, small-molecule microarray, 635 nm fluorescence, artefact control for SMM control protein annotation, primary screen (AID 1128); conditions: higher = more signal;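 also: score merges feature fluorescence with signal-to-noise for each printed compound spot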
[2] = tested on: Human papillomavirus type 1a E7 protein (residues 1-88); assay: HPV1a E7 small-molecule binders, primary screen, biochemical, small-molecule microarray, residues 1-88, 635 nm (AID 1129); conditions: small-molecule microarray binding, fluorescence 635 nm; higher = more signal
[3] = target: Focal adhesion kinase 1 (Homo sapiens) (UniProt Q05397); assay: PTK2 protein binding on printed compound slides – biochemical, small-molecule microarray, 635/667 nm fluorescence, BSA, DTT, primary screen (AID 1130); conditions: 635 nm fluorescence, higher = more signal;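 also: composite of spot emission at 667 nm and signal to noise over triplicate slides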
Focal adhesion kinase 1 (Homo sapiens), sequence (Q05397 whole entry, looked up): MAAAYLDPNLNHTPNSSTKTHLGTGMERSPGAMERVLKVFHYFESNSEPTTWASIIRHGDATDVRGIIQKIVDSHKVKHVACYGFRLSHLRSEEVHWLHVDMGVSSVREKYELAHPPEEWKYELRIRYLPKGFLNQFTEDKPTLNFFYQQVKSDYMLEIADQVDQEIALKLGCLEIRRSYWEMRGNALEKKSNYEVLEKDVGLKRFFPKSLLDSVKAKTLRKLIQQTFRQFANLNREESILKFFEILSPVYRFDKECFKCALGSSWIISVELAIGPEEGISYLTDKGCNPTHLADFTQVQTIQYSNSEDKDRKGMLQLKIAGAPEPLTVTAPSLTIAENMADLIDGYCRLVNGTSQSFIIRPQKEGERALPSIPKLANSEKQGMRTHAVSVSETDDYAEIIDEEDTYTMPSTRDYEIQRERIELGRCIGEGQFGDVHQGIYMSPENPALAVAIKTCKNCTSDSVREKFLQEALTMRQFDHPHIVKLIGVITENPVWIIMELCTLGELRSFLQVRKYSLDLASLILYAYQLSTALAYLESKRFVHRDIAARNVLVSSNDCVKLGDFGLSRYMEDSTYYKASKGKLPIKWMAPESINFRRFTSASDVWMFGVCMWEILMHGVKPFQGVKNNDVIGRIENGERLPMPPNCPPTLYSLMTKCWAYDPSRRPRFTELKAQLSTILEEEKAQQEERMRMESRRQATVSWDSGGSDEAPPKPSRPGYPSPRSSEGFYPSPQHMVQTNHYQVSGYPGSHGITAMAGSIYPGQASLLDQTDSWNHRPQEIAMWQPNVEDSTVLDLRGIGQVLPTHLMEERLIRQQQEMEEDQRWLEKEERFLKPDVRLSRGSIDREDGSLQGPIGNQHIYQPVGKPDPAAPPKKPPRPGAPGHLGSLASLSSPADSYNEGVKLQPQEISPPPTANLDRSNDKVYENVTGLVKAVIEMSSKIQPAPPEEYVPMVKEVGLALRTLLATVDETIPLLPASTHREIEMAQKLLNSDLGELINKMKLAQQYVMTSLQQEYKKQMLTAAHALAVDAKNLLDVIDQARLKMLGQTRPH

[4] = tested on: Fibrinogen (Alexa647-labelled); assay: Alexa647-fibrinogen binding to printed small molecules – biochemical, small-molecule microarray, 635/667 nm fluorescence, artefact control for SMM control-protein annotation, profiling panel (AID 1131); conditions: fibrinogen-A647 binding fluorescence, higher = more signal;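 also: z-score merges 667 nm fluorescence with per-spot signal-to-noise over triplicate slides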
[5] = target: Follistatin (Homo sapiens) (UniProt P19883); assay: FST protein binding to printed compounds – biochemical, small-molecule microarray, 635/667 nm fluorescence, primary screen (AID 1132); conditions: 635 nm fluorescence, higher = more signal
Follistatin (Homo sapiens), sequence (P19883 whole entry, looked up): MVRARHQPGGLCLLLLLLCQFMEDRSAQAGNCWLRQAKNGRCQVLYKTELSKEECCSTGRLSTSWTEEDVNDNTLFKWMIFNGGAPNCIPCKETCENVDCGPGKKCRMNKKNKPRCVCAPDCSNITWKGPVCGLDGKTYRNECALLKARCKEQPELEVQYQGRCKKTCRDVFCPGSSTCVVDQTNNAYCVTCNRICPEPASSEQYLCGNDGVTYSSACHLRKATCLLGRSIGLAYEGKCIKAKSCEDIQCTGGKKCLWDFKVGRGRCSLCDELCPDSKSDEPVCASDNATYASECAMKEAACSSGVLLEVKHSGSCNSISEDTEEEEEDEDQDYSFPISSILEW

[6] = target: Fibroblast growth factor 2 (Homo sapiens) (UniProt P09038); assay: basic fibroblast growth factor binding to printed compounds – biochemical, small-molecule microarray, 635/667 nm fluorescence, primary screen (AID 1133); conditions: FGF2, fluorescence 635/667, higher = more signal
Fibroblast growth factor 2 (Homo sapiens), sequence (P09038 whole entry, looked up): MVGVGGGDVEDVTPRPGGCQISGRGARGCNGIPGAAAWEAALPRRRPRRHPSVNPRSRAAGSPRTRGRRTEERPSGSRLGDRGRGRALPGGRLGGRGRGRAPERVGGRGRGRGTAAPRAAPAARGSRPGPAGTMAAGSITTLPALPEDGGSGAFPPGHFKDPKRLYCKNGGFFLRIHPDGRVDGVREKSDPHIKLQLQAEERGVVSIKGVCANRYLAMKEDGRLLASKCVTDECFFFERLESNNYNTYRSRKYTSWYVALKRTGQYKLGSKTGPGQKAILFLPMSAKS

[7] = JC-1 mitochondrial potential readout, lung cancer cells – cell-based, A549, JC-1 fluorescence, basal, 24 h, 100 nL, profiling panel (AID 1138); conditions: higher = more signal;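 also: A549 lung adenocarcinoma cells under basal conditions with no added stimulus; test concentration not given here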
[8] = tested on: Lefty1; assay: Lefty1 protein binding to printed compounds – biochemical, small-molecule microarray, 635/667 nm fluorescence, primary screen (AID 1139); conditions: fluorescence 635/667, higher = more signal
[9] = tested on: wheat germ agglutinin (Triticum aestivum), Alexa647-labelled; assay: Alexa647-WGA lectin binding to printed small molecules – biochemical, small-molecule microarray, 635/667 nm fluorescence, artefact control for SMM control-protein annotation, profiling panel (AID 1140); conditions: WGA-A647 binding, 635 nm fluorescence, higher = more signal;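 also: score merges 667 nm feature emission with signal to noise over triplicate slides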
[10] = target: Luciferin 4-monooxygenase (Photinus pyralis) (UniProt P08659); assay: inhibition of purified Photinus pyralis luciferase – biochemical, luminescence, purified enzyme, 2006 set, primary screen (AID 1141); conditions: purified firefly luciferase, SteadyGlo luminescence, 30 min; higher = more signal, called active from +8 up or from −8 down;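 also: cell-free assay with purified firefly luciferase at 100 ng per well in PBS; test concentration not given here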
Luciferin 4-monooxygenase (Photinus pyralis), sequence (P08659 whole entry, looked up): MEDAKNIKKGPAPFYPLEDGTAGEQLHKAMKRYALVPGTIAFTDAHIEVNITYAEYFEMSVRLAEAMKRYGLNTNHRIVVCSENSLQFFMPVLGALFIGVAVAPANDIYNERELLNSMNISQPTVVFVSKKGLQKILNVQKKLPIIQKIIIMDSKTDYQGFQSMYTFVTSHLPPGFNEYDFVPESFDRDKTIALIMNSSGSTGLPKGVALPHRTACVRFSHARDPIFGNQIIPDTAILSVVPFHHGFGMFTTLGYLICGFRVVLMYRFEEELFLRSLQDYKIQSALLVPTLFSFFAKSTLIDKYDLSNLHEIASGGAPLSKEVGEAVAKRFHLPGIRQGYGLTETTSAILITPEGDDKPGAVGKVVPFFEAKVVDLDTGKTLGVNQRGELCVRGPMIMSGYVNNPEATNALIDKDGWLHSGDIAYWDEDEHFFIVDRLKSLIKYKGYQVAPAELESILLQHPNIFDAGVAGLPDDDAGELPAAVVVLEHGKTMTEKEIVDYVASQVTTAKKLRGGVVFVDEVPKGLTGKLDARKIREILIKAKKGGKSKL

Structure (SMILES)	composite z-score [1]	composite z-score [2]	composite z-score [3]	composite z-score [4]	composite z-score [5]	composite z-score [6]	z-score [7]	composite z-score [8]	composite z-score [9]	z-score [10]
CCCC[C@@H]1CN2[C@@H](CC[C@@H](C)[C@@H]2c2ccc(Br)cc2)C(=O)O1	2.07 and 0.917	1.16 and 0.572	0.367 and -0.0877	0.822 and 0.727	0.493 and 0.606	0.295 and 0.952	-0.555 and 1.63	0.647 and 0.882	0.303 and 0.182	0.355 (inactive) and -0.572 (inactive)
C[C@@H]1CC[C@@H](C(=O)O)N[C@H]1c1ccc(-c2ccco2)cc1	0.893	-0.253	0.0242	1.02	1.32	1.14	1.41	1.18	0.589	-0.906 (inactive)
C[C@@]1([C@@H](NC(=O)Cc2ccccc2)c2ccc(-c3ccccc3)cc2)C[C@H]1C1CCCCC1	1.13 and 1.49 and 1.27	1.18 and 1.08 and 0.987	0.284 and 0.0485 and 0.83	0.666 and 0.314 and 0.934	0.153 and -0.222 and -0.138	-0.131 and -0.0451 and -0.355	-0.788 and 0.267 and 0.196	-1.08 and -1.06 and -0.0526	1.04 and 0.829 and 1.15	0.393 (inactive) and 0.406 (inactive) and 1.92 (inactive)
CCOC(=O)c1ccc(NC(=O)O[C@H]2[C@H](OC(=O)Nc3ccccc3)[C@@H](OC(=O)Nc3ccccc3)[C@@H](OC)O[C@@H]2CO)cc1	2.39 and 2.88	1.26 and 1.28	1.78 and 0.545	1	1.2 and 1.4	0.601 and 1.59	-1.02 and -1.32	0.88 and 1.51	1.32 and 1.12	-0.427 (inactive) and -0.249 (inactive)
C=C[C@H](OC)[C@@H](O)c1ccc(OCCO)cc1	-1.34 and 2.11	-1.73 and -0.721	-0.86 and 0.0202	-2.46 and -1.57	-1.51 and -0.835	-1.92 and -0.492	-0.669 and 0.692	-2.17 and -1.55	-2.15 and -0.827	-0.117 (inactive) and -1.75 (inactive)
CCOC(=O)C[C@H]1[C@H](OC(=O)c2ccccc2-c2ccccc2)[C@@H](NC(=O)c2ccccc2)c2cc(OCCCO)ccc2N1C(=O)c1ccc2ccccc2n1	0.861 and 1.4	0.547 and 0.311	-0.0011 and 0.466	0.0271 and 0.432	0.41 and 1.12	0.566 and 0.845	1.1 and 0.202	0.513 and 0.934	0.692 and 0.31	-0.233 (inactive) and -0.818 (inactive)
CCOC(=O)[C@H](CC(C)C)NC(=O)CCC1CC(OC(=O)NCc2cccc3ccccc23)CC2(CCCC(COC(=O)NCc3ccccc3)O2)O1 (stereo not given in full)	0.223	-0.439	-0.159	-1.97	-0.126	-0.105	0.629	0.275	-0.0551	0.529 (inactive)
C[N+](C)(C)CCCCNC(=O)[C@H]1C[C@H]2C(=O)N[C@@H](CCCC[N+](C)(C)C)C(=O)N2[C@H]1c1cccc(OCCO)c1	1.98 and 1.03	-0.166 and 0.848	-0.389 and -0.117	-0.816 and -0.179	1.49 and 1.53	1.93 and 1.73	-0.59 and -0.114	1.75 and 1.59	-1.07 and 1.04	0.254 (inactive) and 0.0887 (inactive)
CO[C@H]1COC(=O)CC=C[C@@H](C)COC(=O)[C@H](CCSC)NC(=O)CC=C[C@@H]1C	0.512 and -0.138	-0.375 and -0.74	0.285 and -0.776	-1.19 and -1.63	1.5 and 1.58	1.97 and 1.78	-1.26 and 0.523	1.79 and 1.82	-0.353 and -1.42	-0.142 (inactive) and -0.463 (inactive)
C=CCN(C(=O)C(c1cccs1)N(CCOCCO)C(=O)/C=C\C(=O)O)C(C)(C)C (stereo not given)	-1.68 and -1.56	-1.4 and -0.488	-1.37 and -0.35	-0.7 and -1.15	-2.15 and -0.795	-1.7 and -1.19	1.01 and 1.41	-1.66 and -1.83	-1.04 and -0.022	-1.5 (inactive) and -1.32 (inactive)
C=CCN(CCCCC)C(=O)C(c1cccs1)N(CCOCCO)C(=O)/C=C\C(=O)O (stereo not given)	-0.635 and -0.348	-1.05 and -0.826	-0.759 and 0.926	-1.57 and -1.63	-2.22 and -1.47	-1.77 and -1.79	1.34 and 0.685	-0.99 and -1.37	-0.539 and 0.579	-4.23 (inactive) and -3.13 (inactive)
C[N+](C)(C)CCCCCCNC(=O)[C@H]1C[C@H]2C(=O)N[C@@H](CCCC[N+](C)(C)C)C(=O)N2[C@H]1c1ccc(O)cc1	-0.389 and 0.368	-0.558 and -0.643	-0.391 and -0.0304	-0.112 and -0.705	1.13 and 1.16	1.52 and 0.18	-1.08 and -0.207	1.56 and 0.452	0.618 and -0.277	1.03 (inactive) and 0.485 (inactive)
C=C[C@@H](C)[C@@H](O)c1ccc(OCCO)cc1	-0.641 and -0.244	-0.66 and -0.875	-0.467 and -1.08	-1.87 and -1.43	-1.14 and -0.506	-2.62 and -0.83	-0.0607 and 0.803	-1.33 and -1.19	-0.616 and -0.2	-5.97 (inactive) and -7.19 (inactive)
C=CCN(CCCCC)C(=O)C(c1cccs1)N(C(=O)/C=C\C(=O)O)c1ccc(CCO)cc1 (stereo not given)	-0.206 and -1.12	-0.502 and -0.625	-0.279 and -0.0021	-1.39 and -1.21	-1.43 and -0.996	-1.54 and -1.4	0.868 and 0.897	-1.07 and -1.27	-0.573 and -0.325	-1.24 (inactive) and -0.887 (inactive)
